Bioassay records as filed in PubChem.
Rows were chosen to be rich in hits. Some 2% of all compounds tested hit in one or more screens of this group.
PrPC surface inh: inhibitors of human cell surface prion protein PrPC. TR-FRET read-out. P04156. actives 0.43% (n = 370,000). AID 720596. inhibition, % at 13.8 µM; in the data active = inhibition above about 24%
Yp Topo-I inh: inhibitors of Yersinia pestis topoisomerase I. activity, % at 10 µM. Y. pestis Topo-I cleavage product accumulation, plate reader. AID 504884. actives 0.064% (n = 360,000); in the data active = activity above about 50%, passing the limit was not always enough
CCHF vOTU inh-1: blocks the CCHF virus ovarian tumor domain protease. CCHFV vOTU protease, Pep-AMC fluorescence. inhibition, % at 11.5 µM. actives 0.55% (n = 370,000). AID 651958
BJeLR lethal: kills HRASV12-expressing BJeLR cells | BJeLR (HRASV12) viability, CellTiter-Glo ATP luminescence, 48 h | inhibition, % (concentration not given with the values) | actives 0.17% (n = 300,000) | AID 1554; in the data active = inhibition above about 50%
PrP 5UTR inh: inhibition of PrP 5' UTR reporter expression | AID 488862 | actives 0.35% (n = 340,000) | inhibition, % (concentration not given with the values) | cell-based PrP 5' UTR mRNA reporter, plate reader; in the data active = inhibition above about 52%
PfHsp40 rescue: rescue of PfHsp40-mediated yeast toxicity; S. cerevisiae expressing PfHsp40, growth rescue, ATP luminescence; growth rescue, % at 12.5 µM; actives 0.68% (n = 340,000); AID 504582; in the data active = growth rescue above about 28%, passing the limit was not always enough;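 also: yeast W303a lacking pdr1 and pdr3 grown in galactose medium; growth measured after three days at 30 °C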
CCHF vOTU inh-2: confirmation of CCHF virus vOTU protease inhibitors. actives 17% (n = 1,900). inhibition, % at 11.5 µM. Recombinant CCHFV vOTU, Pep-AMC fluorescence. shares compounds with CCHF vOTU inh-1. AID 686976
Large screens that a line does not name were inactive (follow-up assays come after a bar, where shown). Rule as the data show it, unless noted: active = inhibition above about 30%; inactive = the rest.

O=C(CSc1nc2cc(Cl)ccc2o1)NC1CC1	none (no result: BJeLR lethal)
Cc1ccc(-c2cc(-c3nnc(SCC(=O)Nc4nccs4)n3N)[nH]n2)cc1	none (no result: Yp Topo-I inh, BJeLR lethal, PrP 5UTR inh, PfHsp40 rescue)
C[C@H]1Cn2nncc2Cn2c3ccccc3c(=O)n21	none (no result: Yp Topo-I inh, BJeLR lethal, PrP 5UTR inh, PfHsp40 rescue)
O=C(C1=C(O)C(=O)N(CCN2CCOCC2)C1c1ccccn1)c1cccs1 (stereo not given)	CCHF vOTU inh-1 31.3 | CCHF vOTU inh-2 inactive
Cc1[nH]oc(=O)c1N=Nc1c(Cl)cccc1Cl	CCHF vOTU inh-1 35.5 | CCHF vOTU inh-2 inactive
CN(C)c1ccc(/C=C/c2nc3ccccc3c(=O)n2CCO)cc1	CCHF vOTU inh-1 29.6 | CCHF vOTU inh-2 inactive
COc1ccc(/C=N/Nc2ccc(C(=O)O)cc2)cc1OC	none
CC(C)C[C@H](NC(=O)c1[nH]cnc1C(=O)N[C@@H](C)C(=O)OCc1ccccc1)C(=O)OC(C)(C)C	CCHF vOTU inh-1 30.3 | CCHF vOTU inh-2 inactive
Cc1ccc(Cc2c(C)c(C#N)c3[nH]c4ccccc4n3c2=O)cc1	PfHsp40 rescue inconclusive
COC(=O)c1c(C)[nH]c(C(=O)C(C)OC(=O)C2CC(=O)N(CCc3ccccc3)C2)c1C (stereo not given)	CCHF vOTU inh-1 32.7 (no result: BJeLR lethal) | CCHF vOTU inh-2 inactive
Oc1ccccc1CNc1cccc2cccnc12	CCHF vOTU inh-1 52.0 | CCHF vOTU inh-2 90.8
COC(=O)C1=C(C)N(C)C(=NCc2ccccc2C(F)(F)F)NC1c1ccc(F)cc1 (stereo not given)	none (no result: Yp Topo-I inh, BJeLR lethal, PrP 5UTR inh, PfHsp40 rescue)
O=C(CSc1nnc(-c2ccccc2)n1-c1ccc(Cl)cc1)c1ccc(Cl)cc1	none (no result: Yp Topo-I inh, BJeLR lethal, PrP 5UTR inh, PfHsp40 rescue)
O=C1c2ccccc2NC(c2ccc(-c3ccc(Br)cc3)o2)N1O (stereo not given)	none
C[n+]1c(-c2ccccc2)cc2c(=Cc3ccc([N+](=O)[O-])cc3)c3ccccc3n21	CCHF vOTU inh-1 93.0 (no result: BJeLR lethal) | CCHF vOTU inh-2 57.4
CCOc1ccc(CCNC(=O)c2cc3sccc3n2Cc2cccc(C)c2)cc1OCC	none (no result: Yp Topo-I inh, CCHF vOTU inh-1, BJeLR lethal, PrP 5UTR inh, PfHsp40 rescue)
Fc1ccc(-n2c(-c3cc(C4CC4)[nH]n3)n[nH]c2=S)cc1Cl	none
CCN(CC)c1ccc(/C=N/NC(=O)c2c(Cl)cnn2C)c(O)c1	CCHF vOTU inh-1 36.1, PfHsp40 rescue 546.1 | CCHF vOTU inh-2 inactive
Cc1ccc(OCCNC(=O)[C@@H](Cc2ccccc2)NC(=O)[C@H]2O[C@@H](n3ccc(=O)[nH]c3=O)[C@H](O)[C@@H]2O)cc1C	none (no result: Yp Topo-I inh, BJeLR lethal, PrP 5UTR inh, PfHsp40 rescue)
Cc1ccc(NC(=O)c2ccccc2NS(=O)(=O)c2ccc(Cl)s2)cc1S(=O)(=O)N1CCOCC1	CCHF vOTU inh-1 30.7 | CCHF vOTU inh-2 inactive
CC(C)(C)OC(=O)[C@H](Cc1ccccc1)NC(=O)c1[nH]cnc1C(=O)Nc1ccc(Cl)cc1	CCHF vOTU inh-1 30.7 | CCHF vOTU inh-2 inactive
C=CCCC1CN(Cc2ccc(OC)cc2)S(=O)(=O)c2c(cccc2N2CCCCC2)O1 (stereo not given)	none (no result: Yp Topo-I inh, BJeLR lethal, PrP 5UTR inh, PfHsp40 rescue)
CCCCN=C(N)NC(=O)c1ccccc1	none (no result: Yp Topo-I inh, BJeLR lethal, PrP 5UTR inh, PfHsp40 rescue)
COC(=O)CSc1[nH]c2ccc(Br)cc2c1[N+](=O)[O-]	CCHF vOTU inh-1 33.4 | CCHF vOTU inh-2 inactive
CCCCOCCCNC(=O)C[C@H]1C[C@@]2(C(=O)OCC)CCCC3=C2N(CCC3)C1=O	none (no result: Yp Topo-I inh, BJeLR lethal, PrP 5UTR inh, PfHsp40 rescue)
CCCOc1ccccc1OCC(=O)Nc1cc(Cl)ccc1-n1cncn1	CCHF vOTU inh-1 32.2 | CCHF vOTU inh-2 inactive
CCN(CC)S(=O)(=O)c1cc(NC(=O)CN2C(=O)NC(C)(c3ccccc3)C2=O)ccc1C (stereo not given)	CCHF vOTU inh-1 34.2 | CCHF vOTU inh-2 inactive
CCCCCCn1c(=O)n2n(c1=O)C[C@]1(OC(=O)NC3CCCC3)CN(S(=O)(=O)c3ccc(C)cc3)C[C@]1(O)C2	none (no result: BJeLR lethal, PrP 5UTR inh, PfHsp40 rescue)
O=C(Cn1c(-c2cncs2)nc2ccccc21)NC1CCCCC1	none (no result: Yp Topo-I inh, BJeLR lethal, PrP 5UTR inh, PfHsp40 rescue)
O=C(Oc1ccc2[nH]cc(CCN3C(=O)c4ccccc4C3=O)c2c1)c1ccco1	CCHF vOTU inh-1 36.2 | CCHF vOTU inh-2 inactive
CC(=O)Nc1cc(-c2ccccc2N(C)C)cn2c(-c3cccc(C(F)(F)F)c3)cnc12	CCHF vOTU inh-1 33.6 (no result: BJeLR lethal, PrP 5UTR inh, PfHsp40 rescue) | CCHF vOTU inh-2 inactive
O=C(COc1ccc2ccccc2c1)Nc1cccc(C(=O)Nc2ccccc2C(=O)O)c1	CCHF vOTU inh-1 33.7, PfHsp40 rescue 37.1 | CCHF vOTU inh-2 inactive
NC(=S)NNc1cccc2cccnc12	CCHF vOTU inh-1 101.2 | CCHF vOTU inh-2 33.6
CC(C)CCNC(=O)c1c(N)n(Cc2ccc3c(c2)OCO3)c2nc3ccccc3nc12	CCHF vOTU inh-1 54.2 | CCHF vOTU inh-2 inactive
